# Reference: PubChem BioAssay (NCATS)
# Results filed as inconclusive are left out. The source made the active and inactive calls. The call rests on the fitted dose curve; in most records, active means well fitted curve in the direction sought with a large enough effect; inconclusive means small, poorly fitted or top-dose-only effect, or another doubt; inactive means no such curve, though single readings can be large; an effect the other way counts as inactive or inconclusive. Non-standard residues stand in square brackets, D forms with d. Residues, ends and D or L forms follow the SMILES beside them. *: point of attachment. Nva = CCC[C@H](N)C(=O)O; Cbz = O=C(OCc1ccccc1)*
# Experiment: qHTS of pediatric cancer cell lines to identify multiple opportunities for drug repurposing: Confirmatory screen for Rh18 cells (AID 1347125); further: nearly all actives have a fitted effect of over 55% in size
# Details: Rh18 rhabdomyosarcoma cells, viability; series mostly up to 45.9 µM
# In short: (§1)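 Cells (500-1,000/well) rested 5 h, then received compounds for 48 h; metabolically active cells were measured by CellTiter-Glo luminescence. Final concentrations spanned up to 46 µM (MIPE, 11-point) or 0.59 nM-46 µM (NPC, 8-point) in primary screens, 11-point in follow-ups.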
# Potency means the concentration at half of the fitted maximal effect.
row,SMILES,Potency
1,O=C(C=CC#Cc1cccc(NS(=O)(=O)c2ccccc2)c1)NO,2330 nM (active)
2,FC(F)c1nc2ccccc2n1-c1nc(N2CCOCC2)nc(N2CCOCC2)n1,1850 nM (active)
3,CC(C=CC(=O)NO)=C[C@@H](C)C(=O)c1ccc(N(C)C)cc1,928 nM (active)
4,CC(C)C[C@@H](C=O)NC(=O)[C@H](CC(C)C)NC(=O)[C@H](CC(C)C)NC(=O)OCc1ccccc1 (Cbz-Leu-Leu-Leu-aldehyde),1650 nM (active)
5,C[C@@H](Oc1ccc2[nH]nc(C=Cc3cnn(CCO)c3)c2c1)c1c(Cl)cncc1Cl,3690 nM (active)
6,CCS(=O)(=O)Nc1ccc2[nH]c(O)c(C(=Nc3ccc(CN4CCCCC4)cc3)c3ccccc3)c2c1,4650 nM (active)
7,CC1(C)O[C@@H]2C[C@H]3[C@@H]4CCC5=CC(=O)C=C[C@]5(C)[C@@H]4[C@@H](O)C[C@]3(C)[C@]2(C(=O)CO)O1,inactive

# Experiment: qHTS of pediatric cancer cell lines to identify multiple opportunities for drug repurposing: Confirmatory screen for Rh30 cells (AID 1347126); further: nearly all actives have a fitted effect of over 55% in size
# Details: Rh30 rhabdomyosarcoma cell viability; series mostly up to 45.9 µM
# In short: as §1
row,SMILES,Potency
1,Cn1cc(CNCC2CCN(c3ncc(C(=O)NO)cn3)CC2)c2ccccc21,293 nM (active)
2,N#Cc1c(NC(=O)c2cccc3ccccc23)sc2c1CCCC2,inactive
3,CC(=O)N1CCN(c2ccc(OCc3nn(C)c(C)c3-c3cccc4c(CCCOc5cccc6ccccc56)c(C(=O)O)n(Cc5cccnc5)c34)cc2)CC1,inactive
4,O=C(NC1CC1)c1cccc(-c2ccc3c(NC(=O)C4CC4)n[nH]c3c2)c1,inactive
5,CC(C)(N)c1ccc(-c2nc3ccccc3nc2-c2ccccc2)cc1,inactive
6,CC(=O)O[C@@]12CO[C@H]1C[C@H](O)[C@@]1(C)C(=O)[C@H](O)C3=C(C)[C@@H](OC(=O)C(O)[C@@H](NC(=O)OC(C)(C)C)c4ccccc4)C[C@@](O)([C@@H](OC(=O)c4ccccc4)[C@@H]21)C3(C)C (stereo not given in full),inactive
7,CNC(=O)c1ccc(Nc2cc(Nc3ccccc3S(=O)(=O)C(C)C)c3cc[nH]c3n2)nc1,4140 nM (active)
8,C#CCC(Cc1cnc2nc(N)nc(N)c2n1)c1ccc(C(=O)N[C@@H](CCC(=O)O)C(=O)O)cc1 (stereo not given in full),inactive
9,O=C(O)C[C@H](O)C[C@H](O)C=Cc1c(C2CC2)nc2ccccc2c1-c1ccc(F)cc1,2330 nM (active)
10,COc1cccc2c1C(=O)c1c(O)c3c(c(O)c1C2=O)C[C@@](O)(C(=O)CO)C[C@@H]3O[C@H]1C[C@H](N)[C@H](OC2CCCCO2)[C@H](C)O1 (stereo not given in full),inactive
11,Cc1nc(NC(=O)N2CCC[C@@H]2C(N)=O)sc1-c1ccnc(C(C)(C)C(F)(F)F)c1,5220 nM (active)
12,CC(=O)SCC(Cc1ccccc1)C(=O)NCC(=O)OCc1ccccc1 (stereo not given),inactive
13,C[C@H](NCc1ccc2c(c1)nc(NC(=O)c1ccc(-c3cn[nH]c3)s1)n2CCc1ccccc1)C(C)(C)C,4140 nM (active)
14,Cn1cc(-c2cnn3c(N)c(Br)c([C@H]4CCCNC4)nc23)cn1,3690 nM (active)
15,CS(=O)(=O)N1CCc2c(-c3cnc(N)nc3)nc(N3CCOCC3)nc21,1470 nM (active)
16,COC1=C2C[C@@H](C)C[C@H](OC)[C@@H](O)[C@@H](C)C=C(C)[C@H](OC(N)=O)[C@@H](OC)C=CC=C(C)C(=O)NC(=CC1=O)C2=O,1310 nM (active)
17,COC(=O)C=CC(=O)OC,4140 nM (active)
18,C=Cc1c(C)c2cc3nc(cc4[nH]c(cc5nc(cc1[nH]2)C(C)=C5CCC(=O)O)c(CCC(=O)OC)c4C)[C@@]1(C)C3=CC=C(C(=O)OC)[C@H]1C(=O)OC,inactive
19,NS(=O)(=O)OC[C@@H]1C[C@@H](n2ccc3c(N[C@H]4CCc5ccccc54)ncnc32)C[C@H]1O,inactive
20,Cc1cc(Nc2ncc3c(n2)N(C)C(=O)N(c2cc(NC(=O)c4cccc(C(F)(F)F)c4)ccc2C)C3)n(C)n1,inactive
21,O=C(C=CC#Cc1cccc(NS(=O)(=O)c2ccccc2)c1)NO,5220 nM (active)
22,FC(F)c1nc2ccccc2n1-c1nc(N2CCOCC2)nc(N2CCOCC2)n1,1650 nM (active)
23,CC(C=CC(=O)NO)=C[C@@H](C)C(=O)c1ccc(N(C)C)cc1,inactive
24,CC(C)C[C@@H](C=O)NC(=O)[C@H](CC(C)C)NC(=O)[C@H](CC(C)C)NC(=O)OCc1ccccc1 (Cbz-Leu-Leu-Leu-aldehyde),3290 nM (active)
25,CCS(=O)(=O)Nc1ccc2[nH]c(O)c(C(=Nc3ccc(CN4CCCCC4)cc3)c3ccccc3)c2c1,1650 nM (active)
26,CC1(C)O[C@@H]2C[C@H]3[C@@H]4CCC5=CC(=O)C=C[C@]5(C)[C@@H]4[C@@H](O)C[C@]3(C)[C@]2(C(=O)CO)O1,inactive

# Experiment: qHTS of pediatric cancer cell lines to identify multiple opportunities for drug repurposing: Confirmatory screen for Saos-2 cells (AID 1347127); further: nearly all actives have a fitted effect of over 60% in size
# Details: Saos-2 osteosarcoma cell viability; series mostly up to 45.9 µM
# In short: as §1
row,SMILES,Potency
1,Cn1cnc(=N)c2[nH]cnc21,inactive
2,N#Cc1c(NC(=O)c2cccc3ccccc23)sc2c1CCCC2,261 nM (active)
3,COC(=O)C1C2CC3c4[nH]c5cc(OC)ccc5c4CCN3CC2CC(OC(=O)c2cc(OC)c(OC)c(OC)c2)C1OC (stereo not given),5850 nM (active)
4,Cc1nc(NC(=O)N2CCC[C@@H]2C(N)=O)sc1-c1ccnc(C(C)(C)C(F)(F)F)c1,5850 nM (active)
5,CC(C)(O)Cn1c(NC(=O)c2ccc(-c3cn[nH]c3)s2)nc2cc(CN3CCOCC3)ccc21,585 nM (active)
6,N#Cc1c(C2CCNCC2)cc(-c2c(O)cccc2OCC2CC2)nc1N,inactive
7,CC(=O)ON=C1C(c2c(O)[nH]c3cc(Br)ccc23)=Nc2ccccc21,13100 nM (active)
8,CC(=O)SCC(Cc1ccccc1)C(=O)NCC(=O)OCc1ccccc1 (stereo not given),inactive
9,COc1cc(OC)c(C=CS(=O)(=O)Cc2ccc(OC)c(NCC(=O)O)c2)c(OC)c1,329 nM (active)
10,C[C@H](NCc1ccc2c(c1)nc(NC(=O)c1ccc(-c3cn[nH]c3)s1)n2CCc1ccccc1)C(C)(C)C,1470 nM (active)
11,CC(C(C)N1CC(=O)NC(=O)C1)N1CC(=O)NC(=O)C1 (stereo not given),inactive
12,CS(=O)(=O)N1CCc2c(-c3cnc(N)nc3)nc(N3CCOCC3)nc21,2330 nM (active)
13,CCC[C@@H](C=O)NC(=O)[C@H](CC(C)C)NC(=O)[C@H](CC(C)C)NC(=O)OCc1ccccc1 (Cbz-Leu-Leu-[Nva]-aldehyde),3290 nM (active)
14,CS[C@H]1SC[C@@H]2C(=O)N(C)[C@H](C(C)C)C(=O)OC[C@H](NC(=O)c3cnc4ccccc4n3)C(=O)N[C@H](C)C(=O)N(C)[C@@H]1C(=O)N(C)[C@H](C(C)C)C(=O)OC[C@H](NC(=O)c1cnc3ccccc3n1)C(=O)N[C@H](C)C(=O)N2C,inactive
15,CC(=O)[C@]1(O)Cc2c(O)c3c(c(O)c2[C@@H](O[C@H]2C[C@H](N)[C@@H](O)[C@H](C)O2)C1)C(=O)c1ccccc1C3=O,inactive
16,Cc1ccc([N+](=O)[O-])cc1S(=O)(=O)N(C)N=Cc1cnc2ccc(Br)cn12,2330 nM (active)
17,C=Cc1c(C)c2cc3nc(cc4[nH]c(cc5nc(cc1[nH]2)C(C)=C5CCC(=O)O)c(CCC(=O)OC)c4C)[C@@]1(C)C3=CC=C(C(=O)OC)[C@H]1C(=O)OC,inactive
18,C=CC(=O)N1CCc2ccc(-n3c(=O)ccc4cnc5ccc(-c6cnn(C)c6)cc5c43)cc21,5220 nM (active)
19,NS(=O)(=O)OC[C@@H]1C[C@@H](n2ccc3c(N[C@H]4CCc5ccccc54)ncnc32)C[C@H]1O,inactive
20,Cc1cc(Nc2ncc3c(n2)N(C)C(=O)N(c2cc(NC(=O)c4cccc(C(F)(F)F)c4)ccc2C)C3)n(C)n1,585 nM (active)
21,C[C@@H](Oc1ccc2[nH]nc(C=Cc3cnn(CCO)c3)c2c1)c1c(Cl)cncc1Cl,2610 nM (active)
22,CC1(C)O[C@@H]2C[C@H]3[C@@H]4CCC5=CC(=O)C=C[C@]5(C)[C@@H]4[C@@H](O)C[C@]3(C)[C@]2(C(=O)CO)O1,inactive
